# In ChEMBL document CHEMBL1201862, “PubChem BioAssay data set” (2004):
# Target: Beta Lactamase (Pseudomonas aeruginosa) (UniProt Q932Y6)
# Assay: Late stage assay provider results from the probe development efforts to identify selective inhibitors of VIM-2 metallo-beta-lactamase: VIM-2-transformed E. coli growth inhibition in the presence of imipenem (synergy).
# Type: functional
structure (smiles),measurement,value
O=c1[nH]c2c(s1)[C@H](c1cccnc1)[C@H]1C3CC[C@@H](C3)[C@H]1S2,MIC,> 100 µM (active)
